Test [1] in a line: qHTS assay to test for compound auto fluorescence at 535 nm (green) in HEK293 cells (AID 720680). Background: qHTS replaces the single test concentration by a dilution series.
The nature of test [2]: qHTS assay to test for compound auto fluorescence at 460 nm (blue) in HEK293 cell free culture (AID 720681). A digest of the protocol:
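Test compounds were pinned into cell-free culture medium (DMEM with 10% FBS) and fluorescence was read directly at Ex/Em 405/460 nm. Signals were expressed as fluorescence equivalents of triamterene, with DMSO vehicle as control.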

Test [3] can be described thus: qHTS assay to test for compound auto fluorescence at 535 nm (green) in HEK293 cell free culture (AID 720682). In short, it runs like this: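 No cells present: wells hold DMEM supplemented with 10% FBS, into which compound or vehicle is pinned. Green emission is then recorded (485 nm excitation, 535 nm emission) and scaled to fluorescein.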
A short description of test [4]: qHTS assay to test for compound auto fluorescence at 590 nm (red) in HEK293 cell free culture (AID 720683). In short, it runs like this:
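Tox21 10K library compounds were pinned into cell-free DMEM with 10% FBS and fluorescence was read at excitation 540 nm. Activity is expressed as Rose Bengal sodium equivalency.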

Test [5] is described as follows: qHTS assay to test for compound auto fluorescence at 590 nm (red) in HepG2 cell free culture (AID 720684). A digest of the protocol: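 Readout: intrinsic compound fluorescence at 590 nm emission after 540 nm excitation, scaled to Rose Bengal sodium. Matrix was cell-free MEM with 10% FBS; DMSO vehicle wells served as control.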
Test [6] can be described thus: qHTS assay to test for compound auto fluorescence at 460 nm (blue) in HepG2 cell free culture (AID 720685). A digest of the protocol: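 Cell-free plates of MEM plus 10% FBS received 23 nL compound or DMSO vehicle; blue-channel (405/460 nm) intensity scored against triamterene as reference fluorophore.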
A short description of test [7]: qHTS assay to test for compound auto fluorescence at 535 nm (green) in HepG2 cell free culture (AID 720686).
A short description of test [8]: qHTS assay to test for compound auto fluorescence at 460 nm (blue) in HepG2 cells (AID 720687). In short, it runs like this:
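Cells (2,000/well in MEM with 10% FBS) attached overnight at 37 C, then were exposed to compound or DMSO for 1 hr at 37 C, 5% CO2. Fluorescence read at Ex/Em 405/460 nm, expressed as triamterene-equivalent signal.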

A short description of test [9]: qHTS assay to identify small molecule antagonists of the glucocorticoid receptor (GR) signaling pathway - cell viability counter screen (AID 720693). Further: nearly all actives have a fitted effect of over 55% in size.
The nature of test [10]: qHTS assay for identifying genotoxic compounds that show differential cytotoxicity against isogenic chicken DT40 cell lines with known DNA damage response pathways - wild type cell line (AID 743012). Further: nearly all actives have a fitted effect of over 60% in size. Further: potency means the concentration at half of the fitted maximal effect. In short, it runs like this: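 Luminescent ATP viability signal (CellTiter-Glo, 30 min RT) recorded after wild type DT40 cells were incubated with compounds for 40 h at 37 C/5% CO2.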

The nature of test [11]: qHTS assay for identifying genotoxic compounds that show differential cytotoxicity against isogenic chicken DT40 cell lines with known DNA damage response pathways - Rev3 mutant cell line (AID 743014). Further: nearly all actives have a fitted effect of over 55% in size. Further: potency means the concentration at half of the fitted maximal effect.
A short description of test [12]: qHTS assay for identifying genotoxic compounds that show differential cytotoxicity against isogenic chicken DT40 cell lines with known DNA damage response pathways - Rad54/Ku70 mutant cell line (AID 743015). Further: nearly all actives have a fitted effect of over 60% in size. Further: potency means the concentration at half of the fitted maximal effect.
The nature of test [13]: qHTS assay to identify small molecule antagonists of the androgen receptor (AR) signaling pathway - cell viability counter screen (AID 743033; further: nearly all actives have a fitted effect of over 45% in size).
The target in test [14] is Androgen receptor (Homo sapiens) (UniProt P10275). Kind of test: qHTS assay to identify small molecule antagonists of the androgen receptor (AR) signaling pathway (AID 743035; active means well fitted inhibition curve with a large enough effect in the signal ratio in the repeat runs, not every such curve was filed as active; the % refers to the signal ratio). In short, it runs like this:
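Quantitative HTS of the Tox21 10K library used HEK293 AR-UAS-bla cells stimulated with R1881 alongside compound for 16 h at 37C, followed by beta-lactamase FRET detection (LiveBLAzer B/G, 2 h, RT).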

Test [15] has the same target. Kind of test: qHTS assay to identify small molecule agonists of the androgen receptor (AR) signaling pathway (AID 743036; active means well fitted activation curve with a large enough effect in the signal ratio in the repeat runs, with a control signal flat, not every such curve was filed as active; the % refers to the signal ratio). A digest of the protocol: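 Quantitative HTS of the Tox21 10K library in HEK293 cells bearing a stably integrated UAS-controlled beta-lactamase reporter. Compound exposure lasted 16 h at 37C. Reporter activity was detected by FRET substrate fluorescence after 2 h at room temperature.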

Test [16] shares this target. Kind of test: qHTS assay to identify small molecule agonists of the androgen receptor (AR) signaling pathway using the MDA cell line (AID 743040; further: nearly all actives have a fitted effect of over 20% in size). A digest of the protocol:
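Agonist activity is measured as luciferase luminescence in human MDA-kb2 cells whose MMTV reporter responds to both AR and GR. Compounds in DMSO incubate 16 h at 37C, 0% CO2, and ONE-Glo is read after 30 min.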

A short description of test [17]: qHTS assay to identify small molecule antagonists of the androgen receptor (AR) signaling pathway using the MDA cell line - cell viability counter screen (AID 743041; further: nearly all actives have a fitted effect of over 45% in size). In short, it runs like this:
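qHTS viability read-out; MDA-kb2 AR-luc; R1881-stimulated; 16 h exposure at 37C, 0% CO2; CellTiter-Fluor, 30 min; fluorescence intensity.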

Test [18] is described as follows: qHTS assay to identify small molecule antagonists of the thyroid receptor (TR) signaling pathway - cell viability counter screen (AID 743064). Further: nearly all actives have a fitted effect of over 50% in size. In short, it runs like this:
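Rat GH3 pituitary tumor cells stably expressing two TR response elements driving luciferase were plated, rested 4 h, then dosed with library compounds and T3 (1 nM final). After 23.5 h at 37 °C, CellTiter-Fluor was added for 30 min and fluorescence recorded.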

In test [19] the target is Glucocorticoid receptor (Homo sapiens) (UniProt P04150). Kind of test: qHTS assay to identify small molecule agonists of the glucocorticoid receptor (GR) signaling pathway (AID 720691; active means well fitted activation curve with a large enough effect in the signal ratio in the repeat runs, not every such curve was filed as active; the % refers to the signal ratio). In short, it runs like this:
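Cells: GR-bla HeLa, endogenous GR with stably integrated GRE-beta-lactamase reporter. Treatment 18 h, 37 C, compounds delivered in DMSO. Detection via LiveBLAzer B/G FRET substrate, 2 h RT, fluorescence intensity.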

Values joined by “and” are separate entries in the source; they are usually repeats but may differ in a detail not shown here. Identical values can stand only once. Unmarked numbers belong to inactive results. Inconclusive results are not listed. Active and inactive are the calls of the source. Unless noted, the call rests on the fitted dose curve; in most records, active means well fitted curve in the direction sought with a large enough effect in the repeat runs; inconclusive means weak or mixed curves; inactive means no such curve, though single readings can be large; an effect the other way counts as inactive or inconclusive.
On the % scale 0 is the no-effect control and ±100 the full control effect.

Chain of Androgen receptor (Homo sapiens) (P10275 whole entry, looked up): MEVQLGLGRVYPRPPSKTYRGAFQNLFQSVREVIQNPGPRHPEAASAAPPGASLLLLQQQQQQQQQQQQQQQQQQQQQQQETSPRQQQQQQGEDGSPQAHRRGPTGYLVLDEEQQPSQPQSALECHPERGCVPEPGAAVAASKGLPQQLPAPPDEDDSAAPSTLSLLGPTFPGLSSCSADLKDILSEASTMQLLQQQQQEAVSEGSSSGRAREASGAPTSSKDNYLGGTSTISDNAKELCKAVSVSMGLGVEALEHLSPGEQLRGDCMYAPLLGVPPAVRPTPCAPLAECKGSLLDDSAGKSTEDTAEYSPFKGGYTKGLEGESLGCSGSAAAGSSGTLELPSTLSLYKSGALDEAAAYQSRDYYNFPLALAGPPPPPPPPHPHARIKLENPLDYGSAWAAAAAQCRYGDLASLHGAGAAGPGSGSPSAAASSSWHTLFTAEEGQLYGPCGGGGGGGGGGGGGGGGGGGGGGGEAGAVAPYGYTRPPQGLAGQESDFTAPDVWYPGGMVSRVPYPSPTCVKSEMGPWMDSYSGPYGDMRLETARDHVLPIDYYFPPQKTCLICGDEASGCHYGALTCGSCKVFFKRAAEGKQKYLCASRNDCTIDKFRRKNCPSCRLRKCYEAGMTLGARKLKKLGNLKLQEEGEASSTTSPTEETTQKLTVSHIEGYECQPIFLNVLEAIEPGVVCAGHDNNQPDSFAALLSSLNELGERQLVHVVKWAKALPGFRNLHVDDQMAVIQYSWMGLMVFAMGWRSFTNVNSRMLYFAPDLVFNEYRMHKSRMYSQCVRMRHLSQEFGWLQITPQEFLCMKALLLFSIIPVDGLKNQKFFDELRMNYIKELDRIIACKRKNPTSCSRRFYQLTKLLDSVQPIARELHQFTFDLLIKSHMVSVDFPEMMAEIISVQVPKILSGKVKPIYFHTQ
Chain of Glucocorticoid receptor (Homo sapiens) (P04150 whole entry, looked up): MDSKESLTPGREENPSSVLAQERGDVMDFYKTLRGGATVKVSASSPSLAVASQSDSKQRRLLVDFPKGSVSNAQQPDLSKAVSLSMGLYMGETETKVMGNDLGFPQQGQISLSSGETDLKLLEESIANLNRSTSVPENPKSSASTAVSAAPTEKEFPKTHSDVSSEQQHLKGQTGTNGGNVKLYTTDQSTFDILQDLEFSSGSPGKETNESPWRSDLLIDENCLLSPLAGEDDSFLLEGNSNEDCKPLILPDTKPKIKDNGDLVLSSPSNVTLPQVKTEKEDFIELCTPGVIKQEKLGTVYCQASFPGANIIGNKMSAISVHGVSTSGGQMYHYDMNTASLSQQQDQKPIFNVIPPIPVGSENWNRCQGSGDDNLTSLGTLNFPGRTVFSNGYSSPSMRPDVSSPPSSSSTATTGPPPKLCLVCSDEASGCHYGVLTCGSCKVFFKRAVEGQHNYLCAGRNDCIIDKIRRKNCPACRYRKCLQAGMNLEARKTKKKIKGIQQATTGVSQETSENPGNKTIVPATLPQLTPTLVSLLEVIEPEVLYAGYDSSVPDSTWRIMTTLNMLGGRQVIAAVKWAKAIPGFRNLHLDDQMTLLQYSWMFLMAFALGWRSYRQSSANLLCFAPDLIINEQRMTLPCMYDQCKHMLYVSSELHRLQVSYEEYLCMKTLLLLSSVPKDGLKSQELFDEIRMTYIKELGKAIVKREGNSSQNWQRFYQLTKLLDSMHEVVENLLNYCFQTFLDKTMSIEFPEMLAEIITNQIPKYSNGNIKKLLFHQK

As for `CCCCCCI`, the compound was classed as inactive in test [1], in test [2], in [3], in test [4], in [5] and in test [6]. In addition, the compound was called inactive in [7], in [8] and in test [15]. The Potency result in test [9], in [10], in [11], in test [12], in test [13] and in test [14] was “inactive” throughout. Moreover, the Potency entry in test [16], in test [17] and in test [18] was “inactive” in each case.

On to `COc1cc2c(cc1OC)[C@@]13CCN4CC5=CCO[C@H]6CC(=O)N2[C@H]1[C@H]6[C@H]5C[C@H]43`, for which the outcome in test [1], in [2], in test [3], in test [4], in [5] and in [6] was inactive. In addition, the compound was called inactive in [7] and in [8]. In addition, the Potency result in test [9], in test [13], in [17] and in test [18] was “inactive” each time. The Potency in [10] was 24.3 µM (active); in test [11], 24.3 µM (active); in test [12], 26.6 µM (active) and 13.7 µM (active).

For `CC(=O)CCc1ccc2c(c1)OCO2`, the compound was classed as inactive in [1], in test [2], in test [3], in test [4], in [5] and in [6]. Also, the outcome in test [7], in [8] and in [19] was inactive. In addition, the Potency entry in [9], in [10], in test [11], in test [12], in test [13] and in [17] was “inactive” each time. The Potency entry in test [18] is “inactive”.

On to `C[C@@H]1CN(C2CCC(C#N)(c3ccc(F)cc3)CC2)CC[C@]1(C(=O)O)c1ccccc1` (some centres undefined), for which the fluorescence, % of fluorescein in [1] is 0.0038% [at 18.6 µM]. The fluorescence, % of fluorescent control was -0.0038% [at 18.6 µM] in test [2], 0.238% [at 18.6 µM] in test [4], -0.0833% [at 18.6 µM] in [6] and -0.0325% [at 18.6 µM] in test [8]. The activity change in [3] is -0.0185% [at 18.6 µM]. Further, in test [5], the fluorescence, % of Rose Bengal was -0.17% [at 18.6 µM]. Also, in test [7], the fluorescence, % of fluorescein control is 0.0942% [at 18.6 µM]. In addition, the call in test [19] was inactive. In addition, the Potency result in [9], in test [10], in test [11], in [12], in test [13] and in [17] was “inactive” throughout. Also, in test [18], the Potency entry was “inactive”.

Take `CCC1(c2ccccc2)C(=O)N=C(O)NC1=O` (centres undefined): the call in [1], in test [2], in test [3], in test [4], in [5] and in test [6] was inactive. In addition, the outcome in [7] and in test [8] was inactive. In addition, the Potency entry in [9], in [10], in test [11], in test [13], in [17] and in [18] was “inactive” throughout.

As to `O=C1c2ccccc2C(=O)c2ccccc21`, the result in [1], in test [2], in test [3], in test [4], in test [5] and in [6] was inactive. The call in test [7] and in [8] was inactive. Further, the Potency result in test [9], in test [10], in test [11], in [12] and in test [13] was “inactive” each time.

For `CCOP(=S)(OCC)Oc1ncn(-c2ccccc2)n1`, the compound was classed as inactive in test [1], in test [2], in test [3], in test [4], in [5] and in test [6]. In addition, the call in test [7], in test [8] and in [15] was inactive. The Potency result in test [9], in [13], in test [16], in test [17] and in test [18] was “inactive” throughout. In addition, the Potency is 61.1 µM (active) in [10], 34.4 µM (active) in [11] and 48.6 µM (active) in test [12].

The record behind these values is PubChem BioAssay (Tox21).
